Source: PubChem BioAssay
Active and inactive are the calls of the source.

Experiments:
Albumin (Bos taurus) = Albumin (Bos taurus) (UniProt P02769); experiment: bovine serum albumin binders on microarray, profiling panel, artefact control for SMM control protein annotation, biochemical, small-molecule microarray, Alexa647 label, 635/667 nm fluorescence (AID 1118); settings: BSA-A647 binding, fluorescence 635 nm, higher = more signal;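 further: score merges 667 nm emission intensity and signal-to-noise per printed compound spot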
Albumin (Bos taurus), sequence (P02769 whole entry, looked up): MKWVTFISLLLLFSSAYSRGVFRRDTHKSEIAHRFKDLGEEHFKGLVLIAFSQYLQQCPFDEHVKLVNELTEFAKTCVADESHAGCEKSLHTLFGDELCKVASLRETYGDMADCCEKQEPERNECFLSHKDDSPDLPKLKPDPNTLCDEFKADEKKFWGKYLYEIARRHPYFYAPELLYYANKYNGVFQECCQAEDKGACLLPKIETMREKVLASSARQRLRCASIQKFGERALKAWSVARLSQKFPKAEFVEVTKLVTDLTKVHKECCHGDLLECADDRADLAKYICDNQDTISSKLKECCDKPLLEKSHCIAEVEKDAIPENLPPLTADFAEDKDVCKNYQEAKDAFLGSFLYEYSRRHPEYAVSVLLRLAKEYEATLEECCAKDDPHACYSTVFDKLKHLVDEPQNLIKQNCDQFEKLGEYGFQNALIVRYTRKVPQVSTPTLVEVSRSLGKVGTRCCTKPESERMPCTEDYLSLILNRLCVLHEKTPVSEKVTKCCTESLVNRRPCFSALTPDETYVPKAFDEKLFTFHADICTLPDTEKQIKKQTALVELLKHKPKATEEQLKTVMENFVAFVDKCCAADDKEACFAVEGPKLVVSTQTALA

[1] = small-molecule microarray binders of probe aXIP, primary screen, biochemical, NeuroSMM set, 635/667 nm fluorescence (AID 1119); settings: higher = more signal, called active from +8 up or from −8 down;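 further: probe is the protein aXip251-270 applied at 1 µg/mL to compound-printed slides; binding of probe to printed compounds measured as 667 nm fluorescence plus signal to noise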
[2] = small-molecule binders of probe aNOTCH3, primary screen, biochemical, small-molecule microarray, 635/667 nm fluorescence (AID 1120); settings: higher = more signal;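 further: probe is a biotin-tagged antibody raised against NOTCH3 rather than NOTCH3 protein; score merges spot fluorescence near 667 nm with spot signal to noise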
[3] = small-molecule binders of probe aNOTCH2, primary screen, biochemical, small-molecule microarray, 635/667 nm fluorescence (AID 1121); settings: higher = more signal;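 further: score merges feature fluorescence read at 667 nm with its signal to noise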
[4] = target: Carbonic anhydrase 2 (Homo sapiens) (UniProt P00918); experiment: CAII small-molecule binders, profiling panel, biochemical, small-molecule microarray, Alexa647-labelled CAII (AID 1122); settings: CAII-A647 binding fluorescence, higher = more signal
[5] = COS7 lysate on small-molecule microarray, probe aHis, 635 nm (AID 1123); settings: COS7 cell lysate, fluorescence, higher = more signal;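 further: z-score combines 667nm fluorescence intensity with signal-to-noise per printed compound spot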
[6] = compound binding in COS7 lysate, probe aLAP1, primary screen, cell lysate, small-molecule microarray (AID 1124); settings: probe aLAP1, fluorescence, higher = more signal;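 further: lysate comes from COS7 cells expressing LAP1 and is applied at 0.3 µg/mL; score merges spot fluorescence near 667 nm with signal-to-noise over triplicate slides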
Sam68 (KHDRBS1) = experiment: Sam68 small-molecule binders, primary screen, biochemical, small-molecule microarray, 635 nm fluorescence (AID 1125); settings: small-molecule microarray binding, higher = more signal;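 further: score merges 667 nm channel intensity with signal to noise over triplicate slides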
[7] = system: Chordin-like protein 2 (CHRDL2); experiment: CHRDL2 small-molecule binders, primary screen, biochemical, small-molecule microarray, 635 nm fluorescence (AID 1126); settings: small-molecule microarray binding, fluorescence 635 nm; higher = more signal;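 further: printed compound slides probed with Chrdl2 protein at 4 µg/mL for 1 h at 4 C; score merges 667 nm emission intensity with signal to noise over three replicate slides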
[8] = target: Concanavalin-A (Canavalia ensiformis) (UniProt P02866); experiment: ConA small-molecule binders, primary screen, artefact control for SMM control protein annotation, biochemical, small-molecule microarray, Alexa647 label, 635 nm (AID 1127); settings: ConA-A647 binding fluorescence, higher = more signal;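 further: z combines 667 nm emission intensity with signal-to-noise across three replicate slides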
Concanavalin-A (Canavalia ensiformis), sequence (P02866 whole entry, looked up): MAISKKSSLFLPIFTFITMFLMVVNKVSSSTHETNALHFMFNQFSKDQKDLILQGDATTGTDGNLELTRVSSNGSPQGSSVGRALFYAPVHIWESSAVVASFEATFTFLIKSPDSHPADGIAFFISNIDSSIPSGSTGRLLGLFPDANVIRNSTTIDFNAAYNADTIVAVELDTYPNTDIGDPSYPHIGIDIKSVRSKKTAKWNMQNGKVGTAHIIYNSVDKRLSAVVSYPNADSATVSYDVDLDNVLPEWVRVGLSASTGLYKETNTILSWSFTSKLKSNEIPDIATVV

[9] = anti-His antibody binders, primary screen, artefact control for SMM control protein annotation, biochemical, small-molecule microarray, 635 nm fluorescence (AID 1128); settings: anti-His Alexa647 antibody binding, higher = more signal;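 further: score merges feature fluorescence with signal-to-noise for each printed compound spot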
[10] = system: Human papillomavirus type 1a E7 protein (residues 1-88); experiment: HPV1a E7 small-molecule binders, primary screen, biochemical, small-molecule microarray, residues 1-88, 635 nm (AID 1129); settings: small-molecule microarray binding, fluorescence 635 nm; higher = more signal
[11] = target: Focal adhesion kinase 1 (Homo sapiens) (UniProt Q05397); experiment: small-molecule microarray binders of FAK, primary screen, biochemical, 635/667 nm fluorescence, BSA, DTT (AID 1130); settings: PTK2 binding, 635 nm fluorescence, higher = more signal;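 further: composite of spot emission at 667 nm and signal to noise over triplicate slides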
Focal adhesion kinase 1 (Homo sapiens), sequence (Q05397 whole entry, looked up): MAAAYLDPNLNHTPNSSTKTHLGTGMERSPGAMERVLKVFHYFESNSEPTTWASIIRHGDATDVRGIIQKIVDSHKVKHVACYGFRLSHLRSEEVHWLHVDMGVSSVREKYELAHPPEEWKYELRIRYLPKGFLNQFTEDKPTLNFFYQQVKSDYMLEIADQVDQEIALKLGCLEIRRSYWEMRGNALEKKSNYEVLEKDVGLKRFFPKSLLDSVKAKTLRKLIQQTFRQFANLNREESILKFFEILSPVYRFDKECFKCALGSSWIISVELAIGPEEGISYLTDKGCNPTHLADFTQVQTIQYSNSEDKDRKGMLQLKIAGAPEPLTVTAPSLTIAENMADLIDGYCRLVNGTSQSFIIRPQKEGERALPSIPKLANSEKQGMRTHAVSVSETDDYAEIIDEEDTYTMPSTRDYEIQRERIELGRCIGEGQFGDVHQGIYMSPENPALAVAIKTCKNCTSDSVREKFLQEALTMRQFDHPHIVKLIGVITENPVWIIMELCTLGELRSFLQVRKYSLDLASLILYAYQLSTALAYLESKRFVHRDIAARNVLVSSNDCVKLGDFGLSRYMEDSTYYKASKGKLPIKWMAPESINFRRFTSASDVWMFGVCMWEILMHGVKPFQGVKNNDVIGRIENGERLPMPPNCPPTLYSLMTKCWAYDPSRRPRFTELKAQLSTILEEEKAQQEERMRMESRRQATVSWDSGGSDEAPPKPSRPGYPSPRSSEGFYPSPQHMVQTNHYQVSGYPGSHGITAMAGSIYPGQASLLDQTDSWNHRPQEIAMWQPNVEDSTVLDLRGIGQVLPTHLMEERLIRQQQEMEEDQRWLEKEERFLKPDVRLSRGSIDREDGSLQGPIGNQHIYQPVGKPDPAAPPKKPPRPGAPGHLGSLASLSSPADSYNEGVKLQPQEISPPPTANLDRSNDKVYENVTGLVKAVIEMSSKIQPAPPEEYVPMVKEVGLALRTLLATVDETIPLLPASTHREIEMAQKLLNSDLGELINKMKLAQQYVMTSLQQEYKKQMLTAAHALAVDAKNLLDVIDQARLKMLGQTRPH

[12] = system: Fibrinogen (Alexa647-labelled); experiment: fibrinogen binders on compound microarrays, profiling panel, artefact control for SMM control-protein annotation, biochemical, small-molecule microarray, 635/667 nm fluorescence (AID 1131); settings: fibrinogen-A647 binding fluorescence, higher = more signal;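 further: z-score merges 667 nm fluorescence with per-spot signal-to-noise over triplicate slides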
[13] = target: Follistatin (Homo sapiens) (UniProt P19883); experiment: follistatin binders on small-molecule microarrays, primary screen, biochemical, small-molecule microarray, 635/667 nm fluorescence (AID 1132); settings: FST binding, 635 nm fluorescence, higher = more signal
Follistatin (Homo sapiens), sequence (P19883 whole entry, looked up): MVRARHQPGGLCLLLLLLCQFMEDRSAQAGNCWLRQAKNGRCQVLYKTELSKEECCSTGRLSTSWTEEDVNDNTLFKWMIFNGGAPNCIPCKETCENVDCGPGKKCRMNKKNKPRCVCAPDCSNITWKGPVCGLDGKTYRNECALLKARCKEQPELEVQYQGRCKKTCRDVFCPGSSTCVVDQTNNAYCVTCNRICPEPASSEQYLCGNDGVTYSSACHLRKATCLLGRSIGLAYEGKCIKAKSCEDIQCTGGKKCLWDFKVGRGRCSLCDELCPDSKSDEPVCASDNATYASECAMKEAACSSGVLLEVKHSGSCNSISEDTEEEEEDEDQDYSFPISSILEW

[14] = target: Fibroblast growth factor 2 (Homo sapiens) (UniProt P09038); experiment: FGF2 binders on small-molecule microarrays, primary screen, biochemical, small-molecule microarray, 635/667 nm fluorescence (AID 1133); settings: small-molecule microarray binding, FGF2, fluorescence 635/667; higher = more signal
Fibroblast growth factor 2 (Homo sapiens), sequence (P09038 whole entry, looked up): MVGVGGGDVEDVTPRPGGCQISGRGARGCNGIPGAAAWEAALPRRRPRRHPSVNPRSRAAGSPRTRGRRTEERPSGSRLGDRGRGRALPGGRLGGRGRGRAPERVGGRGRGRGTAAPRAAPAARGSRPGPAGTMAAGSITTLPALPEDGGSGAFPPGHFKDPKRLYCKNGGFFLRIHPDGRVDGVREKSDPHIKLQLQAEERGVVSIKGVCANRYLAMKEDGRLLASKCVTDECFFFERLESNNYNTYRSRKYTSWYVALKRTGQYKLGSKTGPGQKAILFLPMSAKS

[15] = mitochondrial membrane potential change in A549 cells, profiling panel, cell-based, JC-1 fluorescence, basal, 24 h, 100 nL (AID 1138); settings: higher = more signal;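 further: A549 lung adenocarcinoma cells under basal conditions with no added stimulus; test concentration not given here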
Lefty1 = Lefty1 binders on small-molecule microarrays, primary screen, biochemical, small-molecule microarray, 635/667 nm fluorescence (AID 1139); settings: small-molecule microarray binding, fluorescence 635/667; higher = more signal
[16] = system: wheat germ agglutinin (Triticum aestivum), Alexa647-labelled; experiment: wheat germ agglutinin binders on compound microarrays, profiling panel, artefact control for SMM control-protein annotation, biochemical, small-molecule microarray, 635/667 nm fluorescence (AID 1140); settings: WGA-A647 binding, 635 nm fluorescence, higher = more signal;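 further: score merges 667 nm feature emission with signal to noise over triplicate slides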
[17] = target: Luciferin 4-monooxygenase (Photinus pyralis) (UniProt P08659); experiment: firefly luciferase enzyme inhibitors, primary screen, biochemical, luminescence, purified enzyme, 2006 set (AID 1141); settings: SteadyGlo luminescence, 30 min, higher = more signal, called active from +8 up or from −8 down;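 further: cell-free assay with purified firefly luciferase at 100 ng per well in PBS; test concentration not given here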
Luciferin 4-monooxygenase (Photinus pyralis), sequence (P08659 whole entry, looked up): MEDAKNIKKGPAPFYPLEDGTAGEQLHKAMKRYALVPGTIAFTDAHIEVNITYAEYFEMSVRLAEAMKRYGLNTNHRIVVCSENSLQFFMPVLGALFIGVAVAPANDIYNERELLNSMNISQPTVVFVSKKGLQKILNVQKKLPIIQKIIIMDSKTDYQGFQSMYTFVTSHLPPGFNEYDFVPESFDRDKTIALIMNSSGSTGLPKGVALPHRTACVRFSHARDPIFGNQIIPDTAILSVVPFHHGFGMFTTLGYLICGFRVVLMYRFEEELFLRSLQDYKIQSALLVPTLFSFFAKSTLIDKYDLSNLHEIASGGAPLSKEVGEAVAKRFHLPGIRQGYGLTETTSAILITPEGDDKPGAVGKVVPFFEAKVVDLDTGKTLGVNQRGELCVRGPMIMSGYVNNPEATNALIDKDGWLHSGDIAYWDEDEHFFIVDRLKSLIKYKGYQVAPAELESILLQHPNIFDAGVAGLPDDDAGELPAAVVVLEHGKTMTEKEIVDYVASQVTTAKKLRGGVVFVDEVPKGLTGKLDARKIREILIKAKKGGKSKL

SMILES	composite z-score (Albumin (Bos taurus))	composite Z-score [1]	composite z-score [2]	composite z-score [3]	composite z-score [4]	composite z-score [5]	composite z-score [6]	composite z-score (Sam68 (KHDRBS1))	composite z-score [7]	composite z-score [8]	composite z-score [9]	composite z-score [10]	composite z-score [11]	composite z-score [12]	composite z-score [13]	composite z-score [14]	z-score [15]	composite z-score (Lefty1)	composite z-score [16]	z-score [17]
C[C@@H]1C=CCC(=O)OC[C@H]2O[C@@H](C=C[C@@H]2O)[C@H](C)C=CCC(=O)OC[C@H]2O[C@H]1C=C[C@@H]2O	-0.581	1.21 (inactive)	0.716	-0.0318	-0.227	-0.268	-0.725	0.65	1.58	-0.343	0.106	-0.145	-0.095	-0.282	1.53	1.83	0.307	1.75	-0.312	-0.304 (inactive)
CCCC[C@H]1OB(O)C[C@H]2C1=C(COC)C[C@H]1C(=O)N(Cc3ccccc3)C(=O)[C@H]12	0.11	-0.328 (inactive)	0.0727	-0.182	0.606	0.0082	0.102	0.252	-0.0765	0.106	-0.438	0.422	0.112	0.575	0.935	1.18	1.03	0.499	0.552	-1.22 (inactive)
COCCOC(=O)N1C(=O)[C@@]2(c3cc(C#CC4(O)CCCCCC4)ccc31)[C@H](C(=O)N1CCCCCCC1)[C@H]1C(=O)O[C@H](c3ccccc3)[C@H](c3ccccc3)N1[C@@H]2c1ccc(O)cc1	-0.653	0.108 (inactive)	0.885	0.337	0.485	2.62	-0.139	1.3	0.519	1.08	1.25	1.22	0.646	0.72	1.48	0.536	0.208	1.08	1.38	-1.27 (inactive)
O=C1O[C@@H](c2ccccc2)[C@@H](c2ccccc2)N2[C@@H](c3ccc(O)cc3)[C@]3(C(=O)Nc4ccccc43)[C@@H](C(=O)N3CCN(c4ncccn4)CC3)[C@H]12	0.689	5.4 (inactive)	-0.122	-0.154	0.686	0.456	0.613	0.528	-0.571	0.474	0.265	1.19	0.225	0.179	0.169	-0.0433	0.948	-0.173	-0.387	-1.51 (inactive)
COC(=O)[C@@]1(Cc2ccccc2CN=[N+]=[N-])N=C(c2ccc(OCCCO)cc2)O[C@H]1c1ccccc1N=[N+]=[N-]	-0.0759	-0.22 (inactive)	-0.0164	0.215	0.569	1.33	-0.507	0.454	-0.388	0.544	-0.0307	0.339	1.96	0.694	0.832	0.0085	-0.403	0.79	0.727	-10.1 (active)
